Assay results as given in PubChem BioAssay (NCATS).
Inconclusive results are not listed. The source made the active and inactive calls. Calls follow the shape of the dose curve; as a rule, active = well fitted cell-killing curve with a large enough effect; inconclusive = small, poorly fitted or top-dose-only effect, or effect the other way; inactive = flat fitted curve, though single readings scatter. Where a SMILES comes first, the peptide text is derived from it. [ ]: non-standard residue; d: D form. ξ: configuration not given here. ξLac(3-iPr) = CC(C)CC(O)C(=O)O; NMeV = CN[CH](C(=O)O)C(C)C; βAla = NCCC(=O)O

Legend:
Assay in all cases: Primary qHTS to identify gynecologic anti-cancer compounds using libraries of approved drugs and bioactive compounds (AID 1345084); also: nearly all actives have a fitted effect of over 55% in size
C33A = conditions: Gynecologic cancer cell panel viability, ATPlite luminescence, 48 h; series mostly up to 57.5 µM
In short: (§1)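 Cells, 1,000 per well, were allowed to settle for 16 h at 37 C before compound addition. Five concentrations were tested for 48 h, and viability was read by ATPlite luminescence after 15 min at room temperature.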

CAOV3 = conditions: Gynecologic cancer cell panel viability, ATPlite luminescence, 48 h; series mostly up to 57.5 µM
In short: as §1

CASKI = conditions: Gynecologic cancer cell panel viability, ATPlite luminescence, 48 h; series mostly up to 57.5 µM
In short: as §1

Es-2 = conditions: Gynecologic cancer cell panel viability, ATPlite luminescence, 48 h; series mostly up to 57.5 µM
In short: as §1

HeLa = conditions: Gynecologic cancer cell panel viability, ATPlite luminescence, 48 h; series mostly up to 57.5 µM
In short: as §1

Hek293T = conditions: Gynecologic cancer cell panel viability, ATPlite luminescence, 48 h, control line for the selectivity index; series mostly up to 57.5 µM
In short: as §1

JEG-3 = conditions: Gynecologic cancer cell panel viability, ATPlite luminescence, 48 h; series mostly up to 57.5 µM
In short: as §1

OV90 = conditions: Gynecologic cancer cell panel viability, ATPlite luminescence, 48 h; series mostly up to 57.5 µM
In short: as §1

PA-1 = conditions: Gynecologic cancer cell panel viability, ATPlite luminescence, 48 h; series mostly up to 57.5 µM
In short: as §1

SKOV3 = conditions: Gynecologic cancer cell panel viability, ATPlite luminescence, 48 h; series mostly up to 57.5 µM
In short: as §1

Tov-21-G = conditions: Gynecologic cancer cell panel viability, ATPlite luminescence, 48 h; series mostly up to 57.5 µM
In short: as §1

Tov112D = conditions: Gynecologic cancer cell panel viability, ATPlite luminescence, 48 h; series mostly up to 57.5 µM
In short: as §1
% is scaled to controls: 0 for no effect and ±100 for the full control effect.

CC(C)CC1OC(=O)C2CCCN2C(=O)CCNC(=O)C(Cc2ccccc2)NC(=O)C(C(C)C)N(C)C(=O)C(C(C)C)N(C)C1=O (stereo not given) (cyclo([ξLac(3-iPr)][NMeV][NMeV]F[βAla]P); configuration not given here)
inactive: Potency (C33A) | Potency (CAOV3) | Potency (CASKI) | Potency (Es-2) | Potency (HeLa) | Potency (Hek293T) | Potency (JEG-3) | Potency (OV90) | Potency (PA-1) | Potency (SKOV3) | Potency (Tov-21-G) | Potency (Tov112D)

CC1C(=O)CC2C3CCC(C(=O)O)C12CC3(C)CO (stereo not given)
inactive: Potency (C33A) | Potency (CAOV3) | Potency (CASKI) | Potency (Es-2) | Potency (HeLa) | Potency (Hek293T) | Potency (JEG-3) | Potency (OV90) | Potency (PA-1) | Potency (SKOV3) | Potency (Tov-21-G) | Potency (Tov112D)

COc1c2c(c(C)c3c1C(=O)OC3)OC1(C)CC(O)C34OC(OC)(OC3(C)C)C(O)CC4(C)C1C2 (stereo not given)
inactive: Potency (C33A) | Potency (CAOV3) | Potency (CASKI) | Potency (Es-2) | Potency (HeLa) | Potency (Hek293T) | Potency (JEG-3) | Potency (OV90) | Potency (PA-1) | Potency (SKOV3) | Potency (Tov-21-G) | Potency (Tov112D)

CCOc1ccc2nc(SCCN3CCOCC3)[nH]c2c1
inactive: Potency (C33A) | Potency (CAOV3) | Potency (CASKI) | Potency (Es-2) | Potency (HeLa) | Potency (Hek293T) | Potency (JEG-3) | Potency (OV90) | Potency (PA-1) | Potency (SKOV3) | Potency (Tov-21-G) | Potency (Tov112D)

O=C(O)COCCN1CCN([C@H](c2ccccc2)c2ccc(Cl)cc2)CC1
inactive: Potency (C33A) | Potency (CAOV3) | Potency (CASKI) | Potency (Es-2) | Potency (HeLa) | Potency (Hek293T) | Potency (JEG-3) | Potency (OV90) | Potency (PA-1) | Potency (SKOV3) | Potency (Tov-21-G) | Potency (Tov112D)

CC/C=C\[C@H](O)[C@H](O)C1=C(C)C(=O)[C@]2(O1)C(=O)N[C@@](OC)(C(=O)c1ccccc1)[C@@H]2O
inactive: Potency (C33A) | Potency (CAOV3) | Potency (CASKI) | Potency (Es-2) | Potency (HeLa) | Potency (Hek293T) | Potency (JEG-3) | Potency (OV90) | Potency (PA-1) | Potency (SKOV3) | Potency (Tov-21-G) | Potency (Tov112D)

CC(C)=CCC[C@](C)(O[C@@H]1O[C@H](CO)[C@@H](O)[C@H](O)[C@H]1O)[C@H]1CC[C@]2(C)[C@@H]1[C@H](O)CC1[C@@]3(C)CC[C@H](O)C(C)(C)C3[C@@H](O[C@@H]3O[C@H](CO)[C@@H](O)[C@H](O)[C@H]3O)C[C@]12C (stereo not given in full)
inactive: Potency (C33A) | Potency (CAOV3) | Potency (CASKI) | Potency (Es-2) | Potency (HeLa) | Potency (Hek293T) | Potency (JEG-3) | Potency (OV90) | Potency (PA-1) | Potency (SKOV3) | Potency (Tov-21-G) | Potency (Tov112D)

CC(=O)O[C@@H]1c2c(C)coc2C(=O)[C@@]23O[C@@H]2CC[C@H](C)[C@@]13C
inactive: Potency (C33A) | Potency (CAOV3) | Potency (CASKI) | Potency (Es-2) | Potency (HeLa) | Potency (Hek293T) | Potency (JEG-3) | Potency (OV90) | Potency (PA-1) | Potency (SKOV3) | Potency (Tov-21-G) | Potency (Tov112D)

C[C@@H]1O[C@@H](O[C@H]2[C@H](OC(=O)[C@]34CCC(C)(C)C[C@H]3C3=CCC5[C@@]6(C)C[C@H](O)[C@H](O[C@@H]7O[C@H](CO)[C@@H](O[C@H]8OC[C@](O)(CO)[C@H]8O)[C@H](O)[C@H]7O)[C@@](C)(CO)C6[C@H](O)C[C@@]5(C)[C@]3(C)C[C@H]4O)OC[C@H](O)[C@@H]2O)[C@H](O)[C@H](O)[C@H]1O[C@@H]1OC[C@@H](O)[C@H](O[C@@H]2OC[C@](O)(CO)[C@H]2O)[C@H]1O (stereo not given in full)
inactive: activity change, negative = cytotoxicity (C33A) -2.68% [at 6.55 µM] | activity change, negative = cytotoxicity (CAOV3) -10.4% [at 6.55 µM] | activity change, negative = cytotoxicity (CASKI) -0.0524% [at 6.55 µM] | activity change, negative = cytotoxicity (Es-2) 0.233% [at 6.55 µM] | activity change, negative = cytotoxicity (HeLa) -3.15% [at 6.55 µM] | activity change, negative = cytotoxicity (Hek293T) 2.67% [at 6.55 µM] | activity change, negative = cytotoxicity (JEG-3) 23.3% [at 6.55 µM] | activity change, negative = cytotoxicity (OV90) -28.7% [at 6.55 µM] | activity change, negative = cytotoxicity (PA-1) 18.7% [at 6.55 µM] | activity change, negative = cytotoxicity (SKOV3) 13.1% [at 6.55 µM] | activity change, negative = cytotoxicity (Tov-21-G) -9.27% [at 6.55 µM] | activity change, negative = cytotoxicity (Tov112D) -0.812% [at 6.55 µM]

CCc1cccc(CC)c1NC(=O)c1nn(C)c2c1CCc1cnc(Nc3ccc(C(=O)NC4CCN(C)CC4)cc3OC(F)(F)F)nc1-2
inactive: Potency (C33A) | Potency (CAOV3) | Potency (CASKI) | Potency (Es-2) | Potency (HeLa) | Potency (Hek293T) | Potency (JEG-3) | Potency (OV90) | Potency (PA-1) | Potency (SKOV3) | Potency (Tov-21-G) | Potency (Tov112D)

C/C=C/C=C/C=C/C(=O)OC1C=C(C=O)C(O)(C(=O)O)C2(C)CCCC(C)(C)C12 (stereo not given)
inactive: Potency (C33A) | Potency (CAOV3) | Potency (CASKI) | Potency (Es-2) | Potency (HeLa) | Potency (Hek293T) | Potency (JEG-3) | Potency (OV90) | Potency (PA-1) | Potency (SKOV3) | Potency (Tov-21-G) | Potency (Tov112D)

CCOc1ccc(S(=O)(=O)n2c(C)nc3ccccc32)cc1
inactive: Potency (C33A) | Potency (CAOV3) | Potency (CASKI) | Potency (Es-2) | Potency (HeLa) | Potency (Hek293T) | Potency (JEG-3) | Potency (OV90) | Potency (PA-1) | Potency (SKOV3) | Potency (Tov-21-G) | Potency (Tov112D)

c1cc(OCCCN2CCCCC2)ccc1CN1CCCCC1
inactive: Potency (C33A) | Potency (CAOV3) | Potency (CASKI) | Potency (Es-2) | Potency (HeLa) | Potency (Hek293T) | Potency (JEG-3) | Potency (OV90) | Potency (PA-1) | Potency (SKOV3) | Potency (Tov-21-G) | Potency (Tov112D)

CC(C)C(C(=O)N(C)C(C)C(N)=O)N(C)C(=O)C1CCCN1C(=O)/C=C/C=C/C(O)C(C)O (stereo not given)
inactive: Potency (C33A) | Potency (CAOV3) | Potency (CASKI) | Potency (Es-2) | Potency (HeLa) | Potency (Hek293T) | Potency (JEG-3) | Potency (OV90) | Potency (PA-1) | Potency (SKOV3) | Potency (Tov-21-G) | Potency (Tov112D)

CC(CO)C1CCC2(C)CC3C(CO)CC(O)C3C(C)(O)C/C=C/12 (stereo not given)
inactive: Potency (C33A) | Potency (CAOV3) | Potency (CASKI) | Potency (Es-2) | Potency (HeLa) | Potency (Hek293T) | Potency (JEG-3) | Potency (OV90) | Potency (PA-1) | Potency (SKOV3) | Potency (Tov-21-G) | Potency (Tov112D)
